# This is part of a sample that, as a whole, favours compounds with a hit. Of some 83,000 tested, about 20% had one in any assay.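 Percent growth is the endpoint: 0 to 100 indicates growth inhibition (40 means 60% inhibition), 0 means no net growth, and negative values indicate cell death.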 A number with no mark means an inactive call. Activity calls are given as the source filed them. Rule for the calls: active = growth percent below 10; inactive = the rest.
# Columns and labels:
# Assay in all cases: NCI-60 one-dose screen, 48 h (100 = growth as untreated, 0 = no growth, -100 = all killed)
# Conditions in all cases: 10 µM unless noted
# SK-MEL-2 melanoma = system: SK-MEL-2 melanoma
# EKVX NSCLC = system: EKVX NSCLC
# SN12C renal = system: SN12C renal
# UO-31 renal = system: UO-31 renal
# TK-10 renal = system: TK-10 renal
# ACHN renal = system: ACHN renal
# CAKI-1 renal = system: CAKI-1 renal
# A498 renal = system: A498 renal
# CCRF-CEM leukemia = system: CCRF-CEM leukemia
# MOLT-4 leukemia = system: MOLT-4 leukemia
Compound,growth (SK-MEL-2 melanoma),growth (EKVX NSCLC),growth (SN12C renal),growth (UO-31 renal),growth (TK-10 renal),growth (ACHN renal),growth (CAKI-1 renal),growth (A498 renal),growth (CCRF-CEM leukemia),growth (MOLT-4 leukemia)
O=C(O)C1[S][Sb]([CH](C(=O)O)[CH](C(=O)O)[Sb]2[S]C(C(=O)O)C(C(=O)O)[S]2)[S]C1C(=O)O (stereo not given),64.7%,98%,90.2%,77.4%,124%,96.5%,96.3%,101%,52.9%,63.7%
Oc1[nH]c2ccc(Cl)cc2c1/C=c1/ccc2c(c1)N=C(c1ccc(F)cc1)N=2,92.3%,40.4%,74.1%,61.4%,111%,86.6%,44.5%,56.1%,7.83% (active),35%
CC(C)c1ccc(Cn2ccc3c4c(N)nc(NC5CC5)nc4ccc32)cc1,-82.6% (active),-84.2% (active),-91.5% (active),-99% (active),-97.2% (active),-98.9% (active),-98.6% (active),-82.3% (active),-16.3% (active),-42.8% (active)
Clc1ccccc1Nc1nnc(-c2ccncc2)s1,107%,91.7%,86%,90.7%,111%,104%,90.5%,92.1%,96%,93.4%
OC(c1cc(-c2ccc(C(F)(F)F)cc2)nc(-c2ccc(C(F)(F)F)cc2)c1)C1CCCCN1 (stereo not given),-66.6% (active),-65.4% (active),-78.5% (active),-83.6% (active),-90.6% (active),-73.4% (active),-81.6% (active),-80.5% (active),-56.2% (active),-57.5% (active)
O=S(=O)(NCC[C@@H]1C[C@H]1c1ccc2ccccc2c1)c1ccc(C(F)(F)F)cc1,104%,91.1%,92.9%,81.7%,100%,99.2%,79.4%,94.2%,85%,84.3%
O=C(CCCCCCc1nc2ccc(Br)cc2[nH]1)NO,-5.43% (active),28.6%,1.73% (active),-17.9% (active),-13.9% (active),-36.2% (active),-41.5% (active),9.4% (active),9.8% (active),7.38% (active)
Fc1[nH]nc2ccc([C@@H]3Nc4ccc5[nH]ncc5c4[C@H]4C5CCC(C5)[C@@H]34)cc12 (stereo not given in full),33.1%,36.1%,46.1%,51.3%,42.4%,43.7%,32.6%,-12.4% (active),18%,21.2%
Brc1cccc(-n2ncc3c(Nc4ccc(-c5nnc(-c6ccccc6)o5)cc4)ncnc32)c1,115%,102%,97.8%,75.9%,120%,96.7%,90.4%,109%,118%,108%
O=C(Nc1ccccc1Cl)Oc1ccc2ccccc2c1,97.3%,98.9%,99.3%,68.7%,130%,98.3%,97.8%,100%,114%,78.2%
COc1cc(/C=C2\C(=O)Nc3ccc(N(C)C)cc32)cc(OC)c1OC,61.2%,34.4%,25.2%,35.2%,42.3%,41.6%,22.2%,-18.2% (active),21.9%,36.2%
CC1=C(O)C(=O)C(c2c(C)cc(C)c(Br)c2C)=C(O)C1=O,81.6%,81.8%,55%,83.7%,73.6%,54%,50.2%,64.1%,43.1%,54.6%
Nc1ccc(C(OC(=O)c2cc3ccccc3c(Cc3c(O)c(C(=O)OC(c4ccc(N)cc4)(c4ccc(N)cc4)c4ccc(N)cc4)cc4ccccc34)c2O)(c2ccc(N)cc2)c2ccc(N)cc2)cc1,-17.2% (active),-5.75% (active),-2.33% (active),29%,44.6%,47.5%,11.3%,-3.31% (active),21.6%,21%
Fc1cnccc1-c1nc2ccc3[nH]ncc3c2c2c1CCCC2,-1.94% (active),35.6%,25.6%,11.6%,13.7%,7.42% (active),-4.24% (active),0.691% (active),16.1%,21.2%
CCN(CC)Cc1cc(Nc2nc(NC3CCC(N(C)C)CC3)c3ccccc3n2)ccc1OC (stereo not given),116%,89%,71.5%,73.3%,105%,90.8%,102%,119%,66.1%,48.2%
COc1cc(C2Nc3ccccc3S2)cc(CN2CCOCC2)c1O (stereo not given),64.4%,102%,91.9%,45.6%,84.7%,88.3%,74%,73.3%,80.1%,25.3%
CCOC(=O)c1ccc(NCCC(=O)O)cc1,96.7%,122%,108%,83.1%,101%,103%,109%,113%,97.6%,87.2%
COc1cc(CN2CCO[C@H](COc3cccc(F)c3)C2)ccc1Cl,31%,46.3%,29.3%,45.6%,46.9%,53.9%,41.3%,30.6%,42.8%,52.8%
Fc1ccc2c(CN3CCO[C@H](COc4cccc(Cl)c4)C3)c[nH]c2c1,71.1%,74.3%,49.1%,51.4%,22.1%,46.8%,65.3%,53.9%,38.5%,25.9%
C=C(CN1CC=CCC1)[C@@H]1CC[C@]2(C(=O)OC)CC[C@]3(C)[C@H](CC[C@@H]4[C@@]5(C)CC[C@H](OC(C)=O)C(C)(C)[C@@H]5CC[C@]43C)[C@@H]12,103%,109%,92.8%,86.4%,121%,102%,81.2%,113%,82.7%,82.1%
CN1CCN(Cc2ccc(NC(=O)c3cccc(C#Cc4cnc(N)c5ncccc45)c3F)cc2C(F)(F)F)CC1,-1.16% (active),66.8%,44.5%,-96.6% (active),56.2%,-77.2% (active),33.6%,-15.1% (active),7.7% (active),1.77% (active)
COc1cc2c(cc1I)-c1c(cc(OC)c(OC)c1OC)CC[C@@H]2NC(C)=O,18.7%,44.6%,26.2%,29.5%,59%,33.2%,8.95% (active),-30.6% (active),22.4%,24.3%
CCCCCCCCCCCCCCCCOc1ccc(S(=O)(=O)N(C)C)cc1[N+](=O)[O-],97.1%,98.8%,93.1%,98.5%,86%,93.5%,99.1%,118%,114%,103%
N=c1n(Cc2ccccc2)c(N)cc(=O)n1Cc1ccccc1,94.6%,0.834% (active),12.8%,13.4%,16.4%,4.21% (active),0.138% (active),40.6%,21.4%,-28.6% (active)
C/C(CC(=O)NNc1ccc([N+](=O)[O-])cc1)=N\Nc1ccc([N+](=O)[O-])cc1,111%,54.1%,68.9%,40%,93.4%,47.5%,31.3%,81%,48.6%,29.2%
CCNC(=S)N(Cc1ccccc1)Cc1ccccc1,98.6%,93.1%,103%,74.6%,106%,96.3%,93.5%,116%,132%,82.4%
COC(=O)c1cc(Cl)cc([N+](=O)[O-])c1O,135%,88.8%,108%,87.1%,118%,106%,92.6%,89.5%,25.6%,61.6%

# — PubChem BioAssay (NCI)
